# The panel holds about 79,000 compounds, 15% with a hit somewhere; the sample as a whole holds those more often. Unmarked numbers belong to inactive results. Calls of active or inactive are those of the source. Cut-off read from the data, not from the text of the source: active = growth inhibition above about 70%; inactive = the rest.
# Tests used:
# [1] = NCI Yeast Anticancer Drug Screen. Data for the rad50 strain (AID 155);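 note: 0% = growth of vehicle-only cultures of the same strain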; conditions: S. cerevisiae rad50 strain growth inhibition; at 50.0 µM; stronger effect = higher value
# Procedure, shortened: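 Relative growth inhibition (compound vs vehicle) was measured in yeast with a defined repair-gene alteration.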
# [2] = NCI Yeast Anticancer Drug Screen. Data for the mec2-1 strain (AID 157); conditions: S. cerevisiae mec2-1 strain, at 50.0 µM, stronger effect = higher value
# Procedure, shortened: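 Compounds were applied to mec2-1 yeast cells. Their growth was then compared with that of vehicle-treated cultures to give growth inhibition.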
# [3] = NCI Yeast Anticancer Drug Screen. Data for the sgs1 mgt1 strain (AID 161);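 note: 0% = growth of cultures given vehicle only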; conditions: S. cerevisiae sgs1 mgt1 strain, at 50.0 µM, stronger effect = higher value
# Procedure, shortened: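 Compounds are added to genetically altered yeast, and growth is compared with cultures given vehicle alone to give percent inhibition.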
# [4] = NCI Yeast Anticancer Drug Screen. Data for the cln2 rad14 strain (AID 165);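 note: 0% = growth equal to vehicle treated cultures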; conditions: S. cerevisiae cln2 rad14 strain, at 50.0 µM, stronger effect = higher value
# Procedure, shortened: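 Strain: cln2 rad14 yeast, altered in cell cycle control and DNA damage repair. Read-out: growth inhibition vs vehicle.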
# [5] = NCI Yeast Anticancer Drug Screen. Data for the bub3 strain (AID 167); conditions: S. cerevisiae bub3 mutant strain, at 50.0 µM, stronger effect = higher value
# Procedure, shortened: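 Screening used yeast with an engineered genetic alteration affecting cell cycle control. Compound-exposed cultures were compared with vehicle cultures, and reduced growth was taken as inhibition.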
# [6] = NCI Yeast Anticancer Drug Screen. Data for the mlh1 rad18 strain (AID 175); conditions: S. cerevisiae mlh1 rad18 strain growth inhibition; at 50.0 µM; stronger effect = higher value
# Procedure, shortened: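 A repair-deficient yeast strain is exposed to test compound, and growth is scored relative to vehicle-treated controls.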
SMILES,growth inhibition [1],growth inhibition [2],growth inhibition [3],growth inhibition [4],growth inhibition [5],growth inhibition [6]
CC(C)(CCc1nc2ccccc2[nH]1)C(=O)O,-18.1%,-6.35%,-1.35%,-10%,1.05%,-3.85%
CC(Oc1ccc(OCC2CCCCC2)cc1)C(=O)OCC(=O)c1ccc(-c2ccccc2)cc1 (centres undefined),-9.75%,-7.4%,-19.1%,-3.15%,-7.7%,-11.3%
C=CCC12CC(COc3ccccc3C(N)=O)OC1=Nc1ccccc1NC2=O (centres undefined),0.55%,0.25%,-27.6%,-1.8%,0.8%,-5.05%
Cc1c(C(=O)CC(=O)C(=O)Nc2cc(Cl)ccc2Cl)[n+](=O)c2ccccc2n1[O-],-7.35%,1.9%,-40.2%,16.2%,1.1%,1.65%
C[N+]1(C)CCC(O)CC1,-5.5%,7.2%,-3.1%,-13.4%,14.9%,1%
c1ccc(-c2nn(-c3ccccc3)[n+](-c3ccccc3)n2)cc1,5.4%,1.15%,21.9%,24.1%,30.7%,4.35%
CSC(=S)S(=O)(=O)C12CC3CC(CC(C3)C1)C2,90.5% (active),93.2% (active),89.5% (active),90% (active),86.5% (active),92.6% (active)
O=C(O)COc1ccc(C(=O)/C(SS/C(C(=O)c2ccc(OCC(=O)O)c(Cl)c2Cl)=C2\C=C(c3ccc(F)cc3)SS2)=C2/C=C(c3ccc(F)cc3)SS2)c(Cl)c1Cl,-35%,-28.4%,-14.2%,1.8%,-22.3%,83.7% (active)
COc1cc2ccc3c[n+]4ccccc4cc3c2cc1OC,9.25%,14.2%,19.9%,19.4%,20.2%,14%
O=C1C(=O)C(c2ccccc2)S(=O)(=O)C1c1ccccc1 (centres undefined),-5.3%,-5.05%,-6.3%,4.3%,7.55%,14.6%
Clc1ccc(-c2csc3nc(-c4cccs4)nn23)cc1,-0.05%,-16.6%,16.6%,1.65%,-6.95%,-5.3%
C1CC2N=NC1C21CC1.[Cl][Cu][Cl],1.2%,1.7%,-3.75%,-8.15%,8.7%,-10%
CCOc1ccc2c(N=[N+]=[N-])cc(C)nc2c1,-46.1%,-11.2%,-18.2%,-67.8%,5.3%,5.45%
O=C(Nc1ccc2ccccc2c1)c1ccc(Cl)cc1,4.65%,-9.65%,-15.1%,7.05%,31.4%,1.4%
COc1ccccc1OCC(=O)O,23.6%,0.2%,-17.8%,-24.9%,-11.9%,23.2%
COc1nc(NC2OC(CO)C(O)C(O)C2O)c(Br)c(=O)n1C (centres undefined),4.4%,-1.15%,-3.6%,-4.1%,0.75%,23%
CCCCCC[C@@H](O)C/C=C\CCCCCCCC(=O)OCC(C)O (some centres undefined),22.1%,-2.35%,8.9%,-30.6%,-2.85%,-20.4%
O=C1OC(=O)C2C1C1c3ccccc3C2(O)c2ccccc21 (centres undefined),-1.8%,-17.9%,0.2%,2.95%,6.1%,-0.6%
CC(C)CCCC(C)C1CCC2(C)C3=C(CCC12C)C1(C)Cc2nonc2C(C)(C)C1CC3 (centres undefined),20.9%,3.35%,3.3%,14.9%,0.55%,11.3%

# Source: PubChem BioAssay (NCI)
